Experimental findings from PubChem BioAssay (Tox21) are described below.

Assay [1] in a line: qHTS assay to test for compound auto fluorescence at 535 nm (green) in HEK293 cells (AID 720680).
Assay [2] can be described thus: qHTS assay to test for compound auto fluorescence at 460 nm (blue) in HEK293 cell free culture (AID 720681). A digest of the protocol:
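Blue fluorescence (Ex 405/Em 460 nm, triamterene-equivalent) was read immediately after pin transfer of compound or DMSO into medium (DMEM, 10% FBS) without cells.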

Assay [3] in a line: qHTS assay to test for compound auto fluorescence at 535 nm (green) in HEK293 cell free culture (AID 720682). A digest of the protocol: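 Cell-free medium (DMEM, 10% FBS) receives compound or DMSO by pintool. Plate read directly at Ex 485/Em 535 nm. Signal converted to fluorescein equivalency.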
Assay [4] can be described thus: qHTS assay to test for compound auto fluorescence at 590 nm (red) in HEK293 cell free culture (AID 720683). The method, boiled down: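 Red-channel autofluorescence of compounds in culture medium (DMEM, 10% FBS), no cells, measured at 540/590 nm. Rose Bengal sodium is the reference fluorophore for equivalence.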
Assay [5] can be described thus: qHTS assay to test for compound auto fluorescence at 590 nm (red) in HepG2 cell free culture (AID 720684). The method, boiled down: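 Cell-free; medium MEM + 10% FBS; compound or DMSO added by pintool; read Ex 540/Em 590 nm; Rose Bengal sodium as red reference fluorophore.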
Assay [6] can be described thus: qHTS assay to test for compound auto fluorescence at 460 nm (blue) in HepG2 cell free culture (AID 720685). The method, boiled down: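 Cell-free plates of MEM plus 10% FBS received 23 nL compound or DMSO vehicle; blue-channel (405/460 nm) intensity scored against triamterene as reference fluorophore.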
The nature of assay [7]: qHTS assay to test for compound auto fluorescence at 460 nm (blue) in HepG2 cells (AID 720687). A digest of the protocol:
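Blue-channel autofluorescence (Ex/Em 405/460 nm, triamterene-equivalent) was measured after 1 hr compound exposure at 37 C, 5% CO2. Cells were HepG2, plated overnight at 37 C in MEM plus 10% FBS.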

Assay [8] is described as follows: qHTS assay to identify small molecule antagonists of the glucocorticoid receptor (GR) signaling pathway - cell viability counter screen (AID 720693). Note: nearly all actives have a fitted effect of over 55% in size.
The nature of assay [9]: qHTS assay for identifying genotoxic compounds that show differential cytotoxicity against isogenic chicken DT40 cell lines with known DNA damage response pathways - wild type cell line (AID 743012). Note: nearly all actives have a fitted effect of over 60% in size. Note: potency is the fitted concentration of half-maximal effect. The method, boiled down:
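Viability of DNA repair-proficient chicken DT40 cells was assessed by CellTiter-Glo luminescence following 40 h compound exposure at 37 C/5% CO2.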

Assay [10] is described as follows: qHTS assay for identifying genotoxic compounds that show differential cytotoxicity against isogenic chicken DT40 cell lines with known DNA damage response pathways - Rev3 mutant cell line (AID 743014). Note: nearly all actives have a fitted effect of over 55% in size. Note: potency is the fitted concentration of half-maximal effect.
Assay [11] is described as follows: qHTS assay for identifying genotoxic compounds that show differential cytotoxicity against isogenic chicken DT40 cell lines with known DNA damage response pathways - Rad54/Ku70 mutant cell line (AID 743015). Note: nearly all actives have a fitted effect of over 60% in size. Note: potency is the fitted concentration of half-maximal effect.
The nature of assay [12]: qHTS assay to identify small molecule antagonists of the androgen receptor (AR) signaling pathway - cell viability counter screen (AID 743033; note: nearly all actives have a fitted effect of over 45% in size; note: potency is the fitted concentration of half-maximal effect).
Assay [13] is described as follows: qHTS assay to identify small molecule antagonists of the androgen receptor (AR) signaling pathway using the MDA cell line - cell viability counter screen (AID 743041; note: nearly all actives have a fitted effect of over 45% in size; note: potency is the fitted concentration of half-maximal effect). The method, boiled down: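 Viability read by CellTiter-Fluor fluorescence in the same wells as the antagonist screen, added after 15.5 h of a 16 h, 37C exposure. Human breast carcinoma MDA-kb2 AR-luc cells, compounds co-dosed with agonist R1881.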

Assay [14] is described as follows: qHTS assay to identify small molecule antagonists of the thyroid receptor (TR) signaling pathway - cell viability counter screen (AID 743064). Note: nearly all actives have a fitted effect of over 50% in size. Note: potency is the fitted concentration of half-maximal effect. The method, boiled down: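 GH3.TRE-Luc cells, 4 h pre-plating; cpd + T3 1 nM final; 37 °C 23.5 h; CellTiter-Fluor 30 min; fluorescence read.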
Assay [15] concerns the target Glucocorticoid receptor (Homo sapiens) (UniProt P04150). Description: qHTS assay to identify small molecule agonists of the glucocorticoid receptor (GR) signaling pathway (AID 720691; active = well fitted activation curve with a large enough effect in the signal ratio in the repeat runs, not every such curve was filed as active; the % refers to the signal ratio). A digest of the protocol:
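Compounds in DMSO, alongside positive controls, were added to GR-bla HeLa reporter cells and incubated 18 h at 37 C; GRE-driven beta-lactamase was detected by fluorescence after 2 h with FRET substrate at room temperature.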

Assay [16] shares this target. In words: qHTS assay to identify small molecule antagonists of the glucocorticoid receptor (GR) signaling pathway (AID 720692; active = well fitted inhibition curve with a large enough effect in the signal ratio in the repeat runs, not every such curve was filed as active; the % refers to the signal ratio). The method, boiled down:
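In a 1536-well cell format, compounds were added 4 h after seeding GR-bla HeLa cells, together with dexamethasone at 5 nM final; reporter activity was measured by FRET-substrate fluorescence following 18 h at 37 C.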

Assay [17] is described as follows: qHTS assay to test for compound auto fluorescence at 535 nm (green) in HepG2 cell free culture (AID 720686).
In assay [18] the target is Androgen receptor (Homo sapiens) (UniProt P10275). Description: qHTS assay to identify small molecule antagonists of the androgen receptor (AR) signaling pathway (AID 743035; active = well fitted inhibition curve with a large enough effect in the signal ratio in the repeat runs, not every such curve was filed as active; the % refers to the signal ratio). The method, boiled down:
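Reporter HEK293 cells were exposed to compounds and R1881 overnight (16 h, 37C); beta-lactamase activity was then quantified by FRET fluorescence.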

Assay [19] shares this target. In words: qHTS assay to identify small molecule agonists of the androgen receptor (AR) signaling pathway (AID 743036; active = well fitted activation curve with a large enough effect in the signal ratio in the repeat runs, with a control signal flat, not every such curve was filed as active; the % refers to the signal ratio). The method, boiled down:
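AR-bla HEK293 cells, 2,000/well; 4 h preincubation 37C/5% CO2; compound (DMSO) 16 h at 37C; LiveBLAzer B/G FRET substrate 2 h RT; fluorescence intensity read-out.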

The target is the same in assay [20]. In words: qHTS assay to identify small molecule antagonists of the androgen receptor (AR) signaling pathway using the MDA cell line (AID 743042; note: nearly all actives have a fitted effect of over 55% in size). A digest of the protocol: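 Antagonist mode: compounds plus R1881 agonist added to MDA-kb2 AR-luc cells, incubated 16 h at 37C. Luciferase reporter luminescence quantified, with multiplexed CellTiter-Fluor readout for cell viability.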

Where “and” joins values, the source holds several entries; their conditions need not be identical. Equal entries are not always repeated. Inconclusive results are not listed. A structure can be active in one record and inactive in another. Calls of active or inactive are those of the source. Unless noted, calls come from the whole dose curve; as a rule, active = well fitted curve in the direction sought with a large enough effect in the repeat runs; inconclusive = weak or mixed curves; inactive = no such curve, though single readings can be large; an effect the other way counts as inactive or inconclusive.

Sequence of Androgen receptor (Homo sapiens) (P10275 whole entry, looked up): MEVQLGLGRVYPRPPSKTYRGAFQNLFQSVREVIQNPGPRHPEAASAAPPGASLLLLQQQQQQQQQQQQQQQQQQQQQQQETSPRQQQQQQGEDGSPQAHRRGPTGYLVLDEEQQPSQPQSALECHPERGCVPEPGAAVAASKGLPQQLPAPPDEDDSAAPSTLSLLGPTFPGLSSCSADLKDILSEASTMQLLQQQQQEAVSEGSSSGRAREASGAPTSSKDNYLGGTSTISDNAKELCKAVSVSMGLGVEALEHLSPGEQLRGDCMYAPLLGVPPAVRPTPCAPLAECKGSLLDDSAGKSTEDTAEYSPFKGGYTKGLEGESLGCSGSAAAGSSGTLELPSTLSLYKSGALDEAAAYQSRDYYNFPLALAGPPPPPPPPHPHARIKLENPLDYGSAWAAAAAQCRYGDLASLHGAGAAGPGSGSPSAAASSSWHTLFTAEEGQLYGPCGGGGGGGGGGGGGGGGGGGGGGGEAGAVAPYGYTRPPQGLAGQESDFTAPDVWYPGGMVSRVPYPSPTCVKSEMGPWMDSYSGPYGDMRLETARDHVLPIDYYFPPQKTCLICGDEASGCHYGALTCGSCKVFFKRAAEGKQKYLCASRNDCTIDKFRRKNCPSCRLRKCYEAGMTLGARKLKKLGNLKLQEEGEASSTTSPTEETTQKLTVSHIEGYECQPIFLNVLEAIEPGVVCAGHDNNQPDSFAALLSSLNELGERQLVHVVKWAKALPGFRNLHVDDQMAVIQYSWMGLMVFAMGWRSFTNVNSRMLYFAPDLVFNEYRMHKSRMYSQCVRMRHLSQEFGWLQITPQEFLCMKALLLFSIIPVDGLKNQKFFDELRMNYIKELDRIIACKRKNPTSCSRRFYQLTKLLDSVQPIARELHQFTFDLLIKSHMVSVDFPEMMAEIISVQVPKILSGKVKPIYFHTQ
Sequence of Glucocorticoid receptor (Homo sapiens) (P04150 whole entry, looked up): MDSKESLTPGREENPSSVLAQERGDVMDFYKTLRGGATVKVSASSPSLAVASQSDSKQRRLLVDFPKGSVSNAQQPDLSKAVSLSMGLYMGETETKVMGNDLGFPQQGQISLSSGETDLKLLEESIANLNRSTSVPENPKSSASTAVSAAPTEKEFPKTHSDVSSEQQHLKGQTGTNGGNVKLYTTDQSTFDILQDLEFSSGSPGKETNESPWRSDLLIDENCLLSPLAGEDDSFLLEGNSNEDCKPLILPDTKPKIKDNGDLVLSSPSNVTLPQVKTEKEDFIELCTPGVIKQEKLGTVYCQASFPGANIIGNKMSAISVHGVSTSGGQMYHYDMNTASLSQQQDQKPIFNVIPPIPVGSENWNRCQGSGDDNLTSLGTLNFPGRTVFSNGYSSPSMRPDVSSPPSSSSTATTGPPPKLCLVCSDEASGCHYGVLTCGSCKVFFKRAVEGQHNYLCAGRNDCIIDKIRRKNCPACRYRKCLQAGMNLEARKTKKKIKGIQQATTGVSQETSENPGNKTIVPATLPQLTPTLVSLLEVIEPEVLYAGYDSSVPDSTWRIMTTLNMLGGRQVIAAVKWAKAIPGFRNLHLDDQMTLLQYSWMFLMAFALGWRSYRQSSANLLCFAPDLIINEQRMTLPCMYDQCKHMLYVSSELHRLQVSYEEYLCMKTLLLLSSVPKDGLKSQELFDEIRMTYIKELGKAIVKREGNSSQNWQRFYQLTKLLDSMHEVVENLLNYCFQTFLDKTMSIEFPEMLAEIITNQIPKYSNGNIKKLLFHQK

Consider `CC(=O)OCCOCCOCCOC(C)=O`, for which the Potency entry in [1], in [2], in assay [3], in assay [6], in [7] and in assay [8] was “inactive” in each case. Moreover, the Potency entry in [9], in assay [10], in assay [11], in [12], in assay [13] and in assay [14] was “inactive” in each case. Also, the call in assay [4] and in assay [5] was inactive.

With `c1ccc2n[nH]nc2c1`, the Potency result in [1], in [2], in assay [3], in [6], in [7] and in assay [15] was “inactive” throughout. In addition, the Potency result in assay [16], in assay [8], in assay [9], in assay [11], in assay [12] and in assay [13] was “inactive” throughout. The Potency entry in assay [14] is “inactive”. Also, the compound was called inactive in assay [4] and in assay [5]. Moreover, in assay [10], the Potency result is “inactive and 61.1 µM (active)”.

In the case of `CCCCC/C=C/CC1CC(=O)OC1=O` (stereo not given), the Potency result in assay [1], in assay [2], in assay [3], in assay [6], in assay [7] and in assay [8] was “inactive” in each case. Besides, the Potency entry in assay [9], in assay [11], in assay [12], in [13] and in assay [14] was “inactive” throughout. For the same compound, the result in [4] and in assay [5] was inactive.

Turning to `NNCCc1ccccc1`, the Potency entry in [1], in assay [2], in [6], in [17], in assay [7] and in assay [15] was “inactive” in each case. The Potency entry in [16], in assay [8], in assay [9], in [10], in [11] and in assay [12] was “inactive” in each case. Further, the Potency result in [13] is “inactive”. The outcome in assay [4] and in assay [5] was inactive. Besides, in assay [14], the Potency entry is “inactive and 27.4 µM (active)”.

On to `c1ccc2cc3c(ccc4ccccc43)cc2c1`, for which the Potency result in [1], in assay [2], in assay [3], in assay [6], in assay [17] and in assay [8] was “inactive” throughout. For the same compound, the Potency entry in [11], in [12], in [13] and in assay [14] was “inactive” throughout. Moreover, the compound was called inactive in assay [4] and in assay [5].

Regarding `COc1ccc(CCN(C)CCCC(C#N)(c2ccc(OC)c(OC)c2)C(C)C)cc1OC` (stereo not given), the Potency result in assay [1], in assay [2], in assay [3], in [6], in assay [17] and in [8] was “inactive” in each case. For the same compound, the compound was called inactive in assay [4] and in assay [5]. Also, the Potency in assay [9] is 13.3 µM (active) and 54.4 µM (active); in assay [11], 29.8 µM (active) and 61 µM (active); in assay [14], 23.7 µM (active) and 21.6 µM (active).

Regarding `CC(C)C(=O)c1c(C(C)C)nn2ccccc12`, the Potency result in [1], in assay [2], in [3], in assay [6], in assay [17] and in [8] was “inactive” each time. Further, the Potency entry in assay [10], in [12], in [13] and in assay [14] was “inactive” throughout. In addition, the compound was classed as inactive in assay [4] and in [5].

`CC1COC(=O)O1` (stereo not given): the Potency result in assay [1], in assay [2], in assay [6], in [17], in assay [7] and in [15] was “inactive” each time. Besides, the Potency result in assay [16], in assay [8], in assay [9], in assay [10], in assay [11] and in assay [12] was “inactive” throughout. The Potency result in [18], in assay [19], in assay [13], in assay [20] and in [14] was “inactive” each time. Moreover, the compound was called inactive in [4] and in assay [5].

In the case of `COc1ccc(CCN2CCC(Nc3nc4ccccc4n3Cc3ccc(F)cc3)CC2)cc1`, the Potency entry in assay [1], in [2], in assay [3], in [6] and in assay [7] was “inactive” throughout. Besides, the call in [4] and in assay [5] was inactive. In addition, the Potency was 5.96 µM (active) and 7.01 µM (active) in assay [9]; 7.5 µM (active) and 6.25 µM (active) in [10]; 8.41 µM (active) and 8.82 µM (active) in [11]; 21.3 µM (active) and 6.3 µM (active) in [12]; 39.4 µM (active) in assay [13]; 5.31 µM (active) and 1.25 µM (active) in assay [14].

Consider `O=C1CC2(CCCC2)CC(=O)N1CCCCN1CCN(c2ncccn2)CC1`, for which the Potency result in [1], in assay [2], in assay [3], in assay [6], in assay [7] and in [8] was “inactive” in each case. Moreover, the Potency result in [13] and in assay [14] was “inactive” throughout. Besides, the result in assay [4] and in assay [5] was inactive. The Potency in [9] is 21.1 µM (active) and 13.7 µM (active); in assay [10] it was 7.7 µM (active); in [11], 21.1 µM (active) and 15.4 µM (active); in assay [12], “inactive and 21.9 µM (active)”.

In the case of `CCOc1ccccc1C(N)=O`, the Potency result in assay [1], in assay [2], in assay [3], in assay [6], in [7] and in assay [15] was “inactive” each time. In addition, the Potency result in [16], in [8], in assay [9], in [10], in assay [11] and in assay [12] was “inactive” each time. For the same compound, the Potency entry in assay [18], in assay [19], in assay [20] and in [14] was “inactive” throughout. The compound was classed as inactive in [4] and in [5].

As to `C=CC(=O)OCCCCCCCC`, the Potency result in [1], in [2], in [3], in [6], in assay [7] and in [15] was “inactive” each time. For the same compound, the Potency result in [16], in [8], in assay [9], in assay [11], in assay [12] and in assay [13] was “inactive” in each case. In addition, the Potency result in assay [14] is “inactive”. In addition, the outcome in assay [4] and in assay [5] was inactive.

As for `O=C(Nc1ccccc1SSc1ccccc1NC(=O)c1ccccc1)c1ccccc1`, the Potency entry in assay [1], in [2], in [3], in assay [6] and in assay [17] was “inactive” each time. Moreover, the outcome in assay [4] and in assay [5] was inactive. For the same compound, the Potency in assay [9] is 2.45 µM (active) and 1.37 µM (active); in assay [10], 1.38 µM (active) and 1.72 µM (active); in assay [11] it was 2.45 µM (active) and 1.72 µM (active); in assay [12], 11 µM (active) and 19.5 µM (active); in assay [14], 68.6 µM (active).
